{"source": "PubChem BioAssay (EPA / NIEHS)", "note": "Calls of active or inactive are those of the source. The calls were made as follows: active = hit-call score of the fitted dose curve at least 0.9, where 1 is the maximum; inactive = score below 0.9.", "data": [{"assay": "APR_HepG2_NuclearSize_24hr: Apredica 24-hour HepG2 Assay for Nuclear Size (AID 2282907)", "details": "high-content imaging, actives raise or lower the signal", "method": "APR_HepG2_24hr is a cell-based, multiplexed-readout assay that uses HepG2, a human liver cell line, with measurements taken at 24 hours after chemical dosing in a 384-well plate.APR_HepG2_NuclearSize_24hr is one of 10 assay component(s) measured or calculated from the APR_HepG2_24hr assay. It is designed to make measurements of cell phenotype, a form of morphology reporter, as detected with fluorescence intensity signals by HCS Fluorescent Imaging technology.Data from the assay component APR_HepG2_NuclearSize_24hr was analyzed into 1 assay endpoint. This assay endpoint, APR_HepG2_NuclearSize_24hr, was analyzed with bidirectional fitting relative to DMSO as the negative control and baseline of activity. Using a type of morphology reporter, measures of all nuclear dna for gain or loss-of-signal activity can be used to understand the signaling at the nuclear-level. Furthermore, this assay endpoint can be referred to as a primary readout, because this assay has produced multiple assay endpoints where this one serves a signaling function. To generalize the intended target to other relatable targets, this assay endpoint is annotated to the cell morphology intended target family, where the subfamily is organelle conformation.\nCells were treated with dimethyl sulfoxide (DMSO) as a solvent control at a final concentration of 0.5% v/v or with compounds in DMSO with a resulting final DMSO concentration of 0.5% v/v. Compound treatment was done at concentrations of 0.39, 0.78, 1.56, 3.12, 6.24, 12.5, 25, 50, 100, and 200 uM in duplicate on each plate. Cells were treated with compounds for 1, 24, or 72 hr. Carbonyl […] m-chloro-phenylhydrazone (CCCP) and taxol were used as positive controls for mitochondrial function and cytoskeletal stability, respectively; DMSO served as the negative control for this experiment. Cells were fixed by the direct addition of 50 uL formaldehyde in Hank's Balanced Salt Solution (HBSS) to a final concentration of 3.7%. After incubation in the fixation medium for 30 min at room temperature (293-298 K), cells were rinsed twice with HBSS and treated with cell permeabilization buffer (16 uL of 0.5% Triton X-100) for 10 min at room temperature (293-298 K) before labeling. For mitochondrial membrane potential and mitochondrial measurements, pre-fixed cells were incubated with 50 uL of MitoTracker Red CMXRos (Invitrogen) at a concentration of 250 nM for 30 min before fixation. In the remaining cases, post-fixed cells were labeled by incubation with a multiplexed mixture of primary antibodies in HBSS for 60 min at room temperature (293-298 K) to detect immunoreactivity of c-Jun (1:500), phospho-histone H3 (1:100), phospho-histone H2A.x (1:200), p53 (1:400), alpha-tubulin (1:200) and Hoechst 33342 (2 ug/mL). Cells were labeled for multiplexed imaging on two separate plates: a) Hoechst 33342, MitoTracker Red, phospho-histone H3, and alpha-tubulin, and b) Hoechst 33342, phospho-histone H2A.x, and c-Jun. A final rinse with HBSS (50 uL) was performed before analysis. The primary and secondary antibodies for the proteins were phospho-histone H3 (rabbit anti-phospho-histone H3 and FITC-donkey anti-rabbit IgG), phospho-histone H2A.x (mouse anti-phospho-histone H2A.x and FITC-donkey anti-mouse IgG), c-Jun (rabbit anti-phospho-c-Jun and Cy3-donkey anti-rabbit IgG), p53 (sheep anti-p53 and Cy5-donkey anti-sheep IgG), alpha-tubulin (mouse anti-alpha-tubulin and Cy5-donkey anti-mouse IgG). These antibodies are available as the CellCiphr HepG2 assay kit (Millipore).Digital images of each well were captured using a Cellomics ArrayScan VTI (Thermo Scientific Cellomics) (0.8 NA objective, 0.63x optical coupler, and XF-93 filter set) at 20x magnification. The images were acquired using the autofocus feature of the ArrayScan instrument, which entails the following steps. First, the camera focuses on channel 1 (Hoechst 33342), where nuclei are identified. Second, a Z offset of 1 um is used for capturing mitochondria (MitoTracker Red). […]", "values": [{"molecule": "CCC(=C(c1ccc(O)cc1)c1ccc(OCCN(C)C)cc1)c1ccccc1", "outcome": "inactive"}, {"molecule": "CCCCCCCCCCCCCCCS(=O)(=O)Oc1ccccc1", "outcome": "inactive"}, {"molecule": "COCC(C)O", "note": "(stereo not given)", "outcome": "inactive"}, {"molecule": "CC#C[C@]1(O)CC[C@H]2[C@@H]3CCC4=CC(=O)CCC4=C3[C@@H](c3ccc(N(C)C)cc3)C[C@@]21C", "outcome": "inactive"}, {"molecule": "CCCCC(CC)COC(=O)CCCCC(=O)OCC(CC)CCCC", "note": "(stereo not given)", "outcome": "inactive"}, {"molecule": "CCc1ccc(CCOc2ccc(CC3SC(=O)NC3=O)cc2)nc1", "note": "(stereo not given)", "outcome": "inactive"}, {"molecule": "Oc1cc2ccccc2c2ccccc12", "outcome": "inactive"}, {"molecule": "N#C[C@@H]1CC(F)(F)CN1C(=O)CNC1CC2CCC(C1)N2c1ncccn1", "note": "(stereo not given in full)", "outcome": "inactive"}, {"molecule": "C#C[C@]1(O)CC[C@H]2[C@@H]3CCC4=CC(=O)CC[C@@H]4[C@H]3CC[C@@]21C", "outcome": "inactive"}, {"molecule": "CN1CCC[C@H]1c1cccnc1", "outcome": "inactive"}, {"molecule": "ClC1=C(Cl)C(Cl)(Cl)C(Cl)=C1Cl", "outcome": "inactive"}, {"molecule": "CC(C)(C)CC(C)(C)c1ccc(O)c(-n2nc3ccccc3n2)c1", "outcome": "inactive"}, {"molecule": "CN1CCN(c2ccccc2/C=C2\\SCCN(c3ccc(Cl)c(Cl)c3)C2=O)CC1", "AC50": "11.2 µM (active)"}, {"molecule": "CN(C)C=O", "outcome": "inactive"}, {"molecule": "COCC(C)OCC(C)O", "note": "(stereo not given)", "outcome": "inactive"}, {"molecule": "CCCOC(=O)c1ccc(O)cc1", "outcome": "inactive"}, {"molecule": "CCCCCCCC(=O)O", "outcome": "inactive"}, {"molecule": "CCCCCCCCOC(=O)CCCCCCCCC(=O)OCCCCCCCC", "outcome": "inactive"}, {"molecule": "CC(=O)CC(C)(C)O", "outcome": "inactive"}, {"molecule": "OCCC(F)(F)C(F)(F)C(F)(F)C(F)(F)C(F)(F)C(F)(F)F", "outcome": "inactive"}, {"molecule": "O=c1c(-c2ccc(O)cc2)coc2cc(O)ccc12", "outcome": "inactive"}, {"molecule": "CCCCCCCCCCCCN1CCCC1=O", "AC50": "75.3 µM (active)"}, {"molecule": "CCCCC[C@H](O)CC(=O)CCc1ccc(O)c(OC)c1", "outcome": "inactive"}, {"molecule": "CC(C)(C)c1ccc(O)c(C(C)(C)C)c1", "outcome": "inactive"}, {"molecule": "CCC(C)(C)C1CCC(O)CC1", "note": "(stereo not given)", "outcome": "inactive"}, {"molecule": "CCc1nn(C2CCCCC2)c2cc(C3(C#N)CCC(C(=O)O)CC3)ccc12", "note": "(stereo not given)", "outcome": "inactive"}, {"molecule": "CC(O)CO", "note": "(stereo not given)", "outcome": "inactive"}, {"molecule": "OC1CCC(C2CCCCC2)CC1", "note": "(stereo not given)", "outcome": "inactive"}, {"molecule": "CCCCOCCO", "outcome": "inactive"}, {"molecule": "O=C(O)c1ccccc1C(c1ccc(O)cc1)c1ccc(O)cc1", "outcome": "inactive"}, {"molecule": "Nc1cccc2c(N)cccc12", "outcome": "inactive"}, {"molecule": "OCCC(F)(F)C(F)(F)C(F)(F)C(F)(F)C(F)(F)C(F)(F)C(F)(F)C(F)(F)F", "AC50": "75 µM (active)"}, {"molecule": "O=C(OCCOCCOC(=O)c1ccccc1)c1ccccc1", "outcome": "inactive"}, {"molecule": "CC1=C(/C=C/C(C)=C/C=C/C(C)=C/C(=O)O)C(C)(C)CCC1", "AC50": "114 µM (active)"}, {"molecule": "Oc1cccc(O)c1", "outcome": "inactive"}, {"molecule": "c1ccc2cc3c(ccc4ccccc43)cc2c1", "outcome": "inactive"}, {"molecule": "CC(C)CCCCCCOC(=O)CCCCC(=O)OCCCCCCC(C)C", "outcome": "inactive"}, {"molecule": "Cc1oc(-c2ccccc2)nc1CCOc1ccc(C[C@H](Nc2ccccc2C(=O)c2ccccc2)C(=O)O)cc1", "outcome": "inactive"}, {"molecule": "CCCCCCC(=O)O", "outcome": "inactive"}, {"molecule": "NC(=O)N1C(=O)C(C(=O)c2cc(Cl)cs2)c2cc(F)c(Cl)cc21", "note": "(stereo not given)", "outcome": "inactive"}]}]}
